Source: PubChem BioAssay AID2289 (National Center for Advancing Translational Sciences (NCATS), 2010)
The whole screen tested about 340,000 compounds, of which about 3,300 (0.97%) were called active. Another 9% or so got no clear call; they are omitted. The call rests on the fitted dose curve; in most records, active means well fitted inhibition curve with a large enough effect; inconclusive means small, poorly fitted or top-dose-only effect, or effect the other way; inactive means flat fitted curve, though single readings scatter. The list shows a part of the results.

Assay: qHTS Assay for Modulators of miRNAs and/or Inhibitors of miR-21; further: nearly all actives have a fitted effect of over 55% in size
Details: HeLa miR-21-FLuc reporter, luciferase luminescence, 48 h; actives lower the signal
Procedure, shortened: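 Using DMEM plus 10% FBS, HeLa miR-21-FLuc cells are incubated with test compounds (final up to about 40uM) for 48 hours; firefly luciferase signal is then imaged following reagent-mediated lysis.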
Potency means the concentration at half of the fitted maximal effect.

Potency, active:
CNc1ccccc1C(=O)OCC(=O)c1ccccc1 16.5 µM
CC(C)(C)c1ccc(/C=C/C(=O)Nc2nncs2)cc1 0.369 µM
CCN(CC)C(=O)c1cc2sc3ccccc3c2s1 3.29 µM
C/C(=N\OCc1cccc(C(=O)O)c1)c1ccc(Cl)cc1 0.0414 µM
O=C(Nc1ccc(Cl)cn1)c1ccc2c(Cl)c3c(nc2c1)CCC3 0.185 µM
O=C(O)c1ccc(-c2nc(-c3ccccc3)cs2)cc1 2.61 µM
Cc1nc2cc(NC(=O)C3COc4ccccc4O3)ccc2s1 (centres undefined) 4.14 µM
CC(C)(C)c1nnc(NC(=O)c2ccc3c(c2)OCO3)s1 1.47 µM
Cc1cnc(C(=O)Nc2ccc(C(C)C)cc2)cn1 1.65 µM
Cc1ccc2nc(-c3ccc(SCC(=O)Nc4nc(C)cs4)nc3)[nH]c2c1 1.47 µM
COc1ccc(N2Cc3ccccc3C2=NC(=O)c2cccc([N+](=O)[O-])c2)cc1 13.1 µM
O=C(NC(=O)c1ccc(Cl)cc1)OC1CCCCC1 16.5 µM
O/N=C/c1ccc(OCc2ccccc2)c(Br)c1 3.69 µM
O=c1c2ccccc2nc(SCc2nc3ccccc3s2)n1CCCO 11.7 µM
Cc1ccc2cc(CCNC(=O)c3ccco3)c(=O)[nH]c2c1C 0.826 µM
S=c1[nH]nc(-c2ccc(Cl)cc2Cl)n1-c1ccccc1 5.21 µM
O=C(Nc1ccc(Br)cc1)C1Cc2ccccc2O/C1=N\O (centres undefined) 7.36 µM
CCCCOc1ccc(CSc2nncn2N)cc1 14.7 µM
Cc1[nH]c2ccccc2c1N=Nc1cccc(C(=O)O)c1 1.85 µM
CNC(=O)c1ccc(-c2nc(-c3ccccc3)cs2)cc1 3.29 µM
COc1ccccc1NC(CC(=O)c1ccccc1)C(=O)OCC(=O)c1ccc(C)c(C)c1 (centres undefined) 1.04 µM
COc1cccc(-c2nc(=S)c3c(o2)CCCC3)c1 1.85 µM
COc1ccc(NC(=O)c2ccc(-c3ccccc3Cl)o2)cc1 7.36 µM
Clc1c(CSc2nc3ccccc3o2)nc2sccn12 1.12 µM
Cc1ccc(N2C(=O)c3ccccc3NC2(C(=O)O)c2ccccc2)cc1Cl (centres undefined) 2.93 µM
COC(=O)CSc1nc2cc(OC)ccc2cc1C#N 0.233 µM
C/C(=N\Nc1cccc(C(=O)O)c1)c1ccc(Cl)s1 6.56 µM
CCOc1cc(/C=C2\N=C3CCCCCN3C2=O)ccc1O 14.7 µM
COc1ccccc1C(=O)NC(=O)Nc1cccc(Cl)c1 0.736 µM
COC(=O)c1c(-c2cccs2)csc1NC(=O)COc1ccccc1 7.36 µM
COc1ccc(C(=O)OCCc2ccc(O)cc2)cc1 6.56 µM
CC(C)n1cnc2cc(NCc3ccco3)ccc21 11.7 µM
COc1cccc(/C=C(/CC(=O)Nc2ccc(N3CCOCC3)cc2)c2nc3ccccc3s2)c1 16.5 µM
COc1cc(O)sc1C=Nc1ccc(Cl)cc1 7.36 µM
N#Cc1ccccc1OCC(=O)NC(=O)NCc1ccco1 6.56 µM
O=C(N/N=C/C=C/c1ccccc1)c1ccccn1 5.85 µM
CCCn1cnc2cc(NCc3ccc(Br)cc3)ccc21 7.36 µM
Cc1ccccc1-c1nnc(CN2CCC(C)CC2)o1 14.7 µM
NC(=O)Nc1ccccc1C(=O)NCCc1ccccc1 5.85 µM
Cc1[nH]c2ccccc2c1/C=N/Nc1cccc(C(=O)O)c1 7.36 µM
COc1ccc(/C(N)=N/OC(=O)Cc2cccs2)cc1 6.56 µM
Cc1cc(N/N=C/c2ccncc2)nc2ccccc12 5.85 µM
O=C(NCCc1ccccc1)Nc1ccc(Cl)cc1 1.65 µM
Cc1cccc(OCc2nc3ccccc3n2C)c1 16.5 µM
O=C(CSc1nnc2ccc3ccccc3n12)c1ccc(F)cc1 9.27 µM
COCCCNC(=S)N/N=C/c1ccc(N(C)C)cc1Cl 5.85 µM
Nc1nc(CSC(=S)N2CCCCC2)nc(Nc2ccccc2)n1 11.7 µM
COc1ccc(N=Cc2nc(-c3ccccc3)oc2OC(=O)c2ccccc2)cc1 1.85 µM
Cc1ccc(C(=O)CCC2CCCCC2=O)cc1 (centres undefined) 14.7 µM
COc1cc(/C=N/Nc2nc3ccccc3s2)ccc1O 2.93 µM
Cc1nnc(SCc2nc3ccccc3s2)n1-c1ccccc1 16.5 µM
O=C(N/N=C/c1cccs1)c1c[nH]c2ccccc12 7.36 µM
COC(=O)c1sc(-c2ccc(Cl)cc2)cc1N 4.14 µM
CCOC(=O)C1(Cc2ccccc2)CCCN(C(=O)c2cnn(CC)c2)C1 (centres undefined) 9.27 µM
COCCNC(=O)c1ccc2c(c1)ncn2-c1ccc(F)c(F)c1 16.5 µM
Clc1ccc(COn2nnc3ccccc32)c(Cl)c1 2.61 µM
c1ccc2c(COn3nnc4ccccc43)cccc2c1 2.61 µM
Cc1c(C(=O)N(CCO)Cc2ccccc2)oc2c(F)cccc12 13.1 µM
COc1ncnc2c1oc1ccccc12 8.26 µM
COc1ccc2nc(SCc3ccccc3)nc(C)c2c1 1.17 µM
Cc1ccc(NC(=O)C2CCCN(c3ncccn3)C2)cc1C (centres undefined) 14.7 µM
Cc1ccc(C(=O)Cn2nnc3ccccc32)cc1 2.33 µM
CN(C)c1ccc(-n2cccc2/C=N/n2cnnc2)cc1 8.26 µM
O=C(Nc1ccccc1O)c1ccc(NC(=O)C2CC2)cc1 6.56 µM
FC(F)(F)c1cc(Cl)c2nc(-c3ccccc3)cn2c1 0.369 µM
COc1cccc(/C(N)=N/OC(=O)Cc2ccccc2[N+](=O)[O-])c1 9.27 µM
Cc1ccc(C(=O)NC(=S)NCC2CCCO2)cc1Br (centres undefined) 8.26 µM
CC(=O)Nc1cccc(C(=O)N/N=C/c2ccccc2F)c1 2.07 µM
COc1ccc(NC(=O)c2noc3c2CCCC3)cc1Cl 0.369 µM
O=C(/C=C/c1ccc2c(c1)OCCCO2)c1ccccc1O 2.07 µM
CCOC(=O)N/N=C\C=C\c1ccc2c(c1)OCO2 7.36 µM
CCC(C)C(=O)N1CCc2cc(-c3csc(N)n3)ccc21 (centres undefined) 1.65 µM
O=C(O)c1cccc(N/N=C/c2cc(Br)cc(Br)c2O)c1 5.21 µM
O=C(Nc1ccccc1[N+](=O)[O-])C1COc2ccccc2O1 (centres undefined) 3.29 µM
COc1ccc(-n2ncc3c(N4CCCc5ccccc54)ncnc32)cc1 0.414 µM
Cc1ccc(NC(=O)c2cnc3ccccc3n2)cc1C 1.31 µM
O=C(CCSc1ccccc1Cl)Nc1cccc([N+](=O)[O-])c1 11.7 µM
O=C(c1ccc(COCC(F)(F)F)cc1)N1CCN(c2ccccn2)CC1 14.7 µM
COc1ccc2oc(=N)c(C(=O)Nc3ccccc3Cl)cc2c1 0.414 µM
Nc1c(C(=O)C2CC2)sc2nc3c(cc12)CCC3 1.85 µM
CCCc1nnc(NC(=O)Nc2ccccc2OC)s1 16.5 µM
COc1ccc(COc2ccc3c(C)cc(=O)oc3c2)cc1 2.33 µM
COc1ccc2oc(C(=O)NC3CCCCC3)c(C)c2c1 2.93 µM
O=C(Nc1ncc(Cc2cccc(Cl)c2Cl)s1)C1CCCO1 (centres undefined) 7.36 µM
O=C(N=C1N=C2C=CC(Br)=CN2Cc2ccccc21)c1ccc([N+](=O)[O-])cc1[N+](=O)[O-] 3.69 µM
COc1cccc(NC(=O)C(=O)NCCc2ccc(F)cc2)c1 11.7 µM
COc1ccc(NC(=O)Nc2ccccc2F)cc1Cl 2.07 µM
CC(C)(C)OC(=O)N/N=C\C=C\c1ccc2c(c1)OCO2 3.69 µM
CNC(=O)/C(C#N)=C/c1ccc(-c2ccc(OC)cc2[N+](=O)[O-])o1 18.5 µM
COc1cccc(C(=O)Nc2cc3c(cc2Cl)OCCCO3)c1 0.826 µM
O=C(/C=C/c1ccc(-c2ccc(F)cc2)o1)N1CCCC1 5.85 µM
COc1ccc(C(=O)Nc2ccc(Cl)c(Cl)c2)c(OC)n1 0.355 µM
C/C(=N/NC(=O)c1ccc(C)s1)c1ccncc1 16.5 µM
CN(N=Nc1ccc([N+](=O)[O-])cc1)c1ccccc1 4.14 µM
Cc1cc(O)cc2c(=O)c3ccccc3sc12 16.5 µM
COc1cc2cc(C#N)c(SCC(=O)N3CCOCC3)nc2cc1OC 11.7 µM
O=C(N/N=C1\CCc2ccccc21)c1ccccc1Cl 1.85 µM
COc1ccc(-n2cnc3cc(N)ccc32)cc1 14.7 µM
CCCNC(=O)c1c(Cl)cnn1-c1ccc(C)cc1 4.14 µM
C=CCN1N=C(/C=C/c2ccc(OC)cc2)CCC1=O 14.7 µM
CCOc1ccc2nc(C(=O)N3CCCC(C)C3)sc2c1 (centres undefined) 3.29 µM
CC(C)c1nn2c(=O)cc(COC(=O)c3cccs3)nc2s1 8.26 µM
CCn1c(C)nc2cc(C(=O)NNC(=S)Nc3ccc(F)cc3)ccc21 8.26 µM
CCOC(=O)C1CCCN(c2ncnc3c2oc2ccccc23)C1 (centres undefined) 16.5 µM
